# Some of the results follow. No count for the full screen is at hand.
# B1: HC2491 (peptide)
# chain: CASDPCSAHLAGNASASA
# B2: HC2467 (peptide)
# chain: CAFTPCSAHLAGNASASA
# B3: HC1894 (peptide)
# chain: CATTPCSKSWAGNASASA
# B4: HC230 (peptide)
# chain: CALVGAPLGGAGNASASA
# B5: FS-1180 (peptide)
# chain: CAWLIRRRRSAGNASASA
# B6: HC2329 (peptide)
# chain: CAEYPCHRPSAGNASASA
# B7: FS-3212 (peptide)
# chain: CARSTRDVQAAGNASASA
# B8: FS-1503 (peptide)
# chain: CAWWRRRRRSAGNASASA
# B9: FS-528 (peptide)
# chain: CAFYNRRRRSAGNASASA
# B10: FS-982 (peptide)
# chain: CADLARHYKSAGNASASA
# B11: HC1168 (peptide)
# chain: CAYKGVWRVDAGNASASA
# B12: HC946 (peptide)
# chain: CAHFLSQTKQAGNASASA
# B13: HC2569 (peptide)
# chain: CASTPCSAHYAGNASASA
# B14: FS-1100 (peptide)
# chain: CATTRVRRRSAGNASASA
# B15: HC608 (peptide)
# chain: CAVFGPLWILAGNASASA
# B16: FS-2833 (peptide)
# chain: CARTPRSSSAAGNASASA
# B17: HC169 (peptide)
# chain: CARRPQDVKFAGNASASA
# B18: FS-1781 (peptide)
# chain: CARRLRDQEAAGNASASA
# B19: FS-2179 (peptide)
# chain: CARRPRRVIAAGNASASA
# B20: FS-2467 (peptide)
# chain: CARTPREVEAAGNASASA
# B21: FS-1921 (peptide)
# chain: CARRPRRVEAAGNASASA
# B22: FS-1837 (peptide)
# chain: CARRPRHLSAAGNASASA
# B23: FS-2782 (peptide)
# chain: CARRPRQKEAAGNASASA
# Target: furin, P09958
# Experiment: furin cleavage Z-score vs untreated control; higher = more cleavage, active = 3.5 or more, inactive = 1 or less, 8 variable residues between constant flanks
# Outline: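 Peptides 8 residues long, fused to a cDNA oligonucleotide, were fixed to magnetic beads by the N-terminus and exposed to purified furin. The 0.01 ml reactions contained 50 mM HEPES pH 7.5 with CaCl2 and NaCl at 1:10 enzyme:substrate and ran 7.5, 15 or 30 min. For the cleavage Z-score, log counts of sequenced released DNA were compared with furin-free reactions, lowess-adjusted and scaled by median absolute deviation.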
# furin, P09958, sequence (P09958 whole entry): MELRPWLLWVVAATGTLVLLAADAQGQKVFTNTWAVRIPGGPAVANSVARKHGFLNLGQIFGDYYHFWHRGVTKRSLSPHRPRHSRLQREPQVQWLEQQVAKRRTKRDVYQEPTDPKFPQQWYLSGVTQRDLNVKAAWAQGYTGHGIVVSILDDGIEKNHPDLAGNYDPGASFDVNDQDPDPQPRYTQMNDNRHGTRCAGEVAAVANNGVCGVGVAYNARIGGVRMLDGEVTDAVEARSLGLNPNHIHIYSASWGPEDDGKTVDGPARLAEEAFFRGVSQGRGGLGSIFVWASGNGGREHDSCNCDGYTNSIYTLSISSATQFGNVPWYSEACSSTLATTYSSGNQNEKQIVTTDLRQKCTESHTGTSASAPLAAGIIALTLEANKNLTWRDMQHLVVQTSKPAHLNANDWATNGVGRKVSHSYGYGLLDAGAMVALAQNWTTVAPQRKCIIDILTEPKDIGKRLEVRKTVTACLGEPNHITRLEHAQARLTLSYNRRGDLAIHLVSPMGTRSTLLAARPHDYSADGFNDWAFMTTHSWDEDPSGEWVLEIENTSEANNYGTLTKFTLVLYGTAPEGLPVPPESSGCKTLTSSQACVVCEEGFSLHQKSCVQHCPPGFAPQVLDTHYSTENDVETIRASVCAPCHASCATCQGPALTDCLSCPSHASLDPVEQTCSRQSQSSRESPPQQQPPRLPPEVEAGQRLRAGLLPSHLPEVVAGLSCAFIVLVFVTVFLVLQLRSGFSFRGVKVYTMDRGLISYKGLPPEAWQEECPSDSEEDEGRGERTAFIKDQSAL
Sequence,furin cleavage Z-score (7.5 min),furin cleavage Z-score (15 min),furin cleavage Z-score (30 min)
B1,-0.0824 (inactive),0.0077 (inactive),0.561 (inactive)
B2,-2.12 (inactive),-1.48 (inactive),-1.08 (inactive)
B3,0.86 (inactive),-0.828 (inactive),1.43
B4,0.473 (inactive),0.0326 (inactive),-0.438 (inactive)
B5,13.7 (active),13.5 (active),11.2 (active)
B6,-1.31 (inactive),-1.61 (inactive),0.059 (inactive)
B7,6.84 (active),7.38 (active),6.15 (active)
B8,12.2 (active),12.2 (active),8.61 (active)
B9,10.4 (active),10.5 (active),8.75 (active)
B10,1.07,-0.538 (inactive),-1.88 (inactive)
B11,-0.715 (inactive),-0.703 (inactive),0.326 (inactive)
B12,-1.62 (inactive),-0.0771 (inactive),0.398 (inactive)
B13,-0.833 (inactive),0.198 (inactive),0.946 (inactive)
B14,8.61 (active),10.7 (active),6.67 (active)
B15,-0.487 (inactive),-1.14 (inactive),-0.989 (inactive)
B16,0.99 (inactive),-0.243 (inactive),2.32
B17,-0.409 (inactive),-1.01 (inactive),-0.285 (inactive)
B18,0.143 (inactive),-1.21 (inactive),-0.196 (inactive)
B19,-0.112 (inactive),2.08,3.81 (active)
B20,1.78,1.61,4.16 (active)
B21,1.67,1.82,3.69 (active)
B22,5.27 (active),4.94 (active),5.51 (active)
B23,0.0199 (inactive),-1.9 (inactive),-0.838 (inactive)

# — the supplement of paper PMC3545927
